tim10-1 inh = inhibits growth of tim10-1 mutant yeast; S. cerevisiae tim10-1 ts strain growth, BacTiter-Glo, 24 h; AID 463190; inhibition, % at 20 µM; 330,000 compounds, 2.2% hits;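 active means inhibition of at least 40%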;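 further: mutant grown at 25 °C; 0% = DMSO wells with yeast and 100% = wells holding no yeast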
TIM10 inh = TIM10 yeast growth inhibition; S. cerevisiae TIM10 strain growth, BacTiter-Glo luminescence, 24 h; inhibition, % at 10 µM; 330,000 compounds, 1.4% hits;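 active means inhibition of 40% or more at the single tested concentration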;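 further: wild-type TIM10 isogenic control strain grown at permissive 25 °C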
tim23-1 inh = inhibits growth of tim23-1 mutant yeast. S. cerevisiae tim23-1 growth, BacTiter-Glo luminescence, 24 h. 330,000 compounds, 1.3% hits. AID 463212. inhibition, % at 20 µM;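 active means growth inhibition of the mutant yeast at or above 50%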;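 further: temperature-sensitive mutant grown at 25 °C; plate controls were DMSO-treated mutant yeast for no effect and medium wells lacking yeast for full effect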
PfHsp90 set2 = growth inhibition of yeast expressing Plasmodium Hsp90; S. cerevisiae expressing PfHsp90, BacTiter-Glo ATP, 48 h; yeast lacking PDR1 and PDR3 efflux regulators; inhibition, % at 9.4 µM; 310,000 compounds, 0.32% hits; AID 504621;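 active means every replicate shows inhibition above about 80%, whatever the replicate mean, limit read from the data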;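 further: 0% = DMSO neutral controls and 100% = 20 µM radicicol positive controls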
Rce1 inhib = yeast Ras-converting enzyme inhibition | yeast membranes, quenched prenylated peptide cleavage fluorescence | calls only | 290,000 compounds, 0.27% hits | AID 2563;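 active means fall in fluorescence gain of 50% or more versus controls, with final raw signal at or below 3038400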;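 further: plate controls were neutral control wells for no effect and wells lacking membranes for full effect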
Target sequence (Q03530 whole entry, looked up): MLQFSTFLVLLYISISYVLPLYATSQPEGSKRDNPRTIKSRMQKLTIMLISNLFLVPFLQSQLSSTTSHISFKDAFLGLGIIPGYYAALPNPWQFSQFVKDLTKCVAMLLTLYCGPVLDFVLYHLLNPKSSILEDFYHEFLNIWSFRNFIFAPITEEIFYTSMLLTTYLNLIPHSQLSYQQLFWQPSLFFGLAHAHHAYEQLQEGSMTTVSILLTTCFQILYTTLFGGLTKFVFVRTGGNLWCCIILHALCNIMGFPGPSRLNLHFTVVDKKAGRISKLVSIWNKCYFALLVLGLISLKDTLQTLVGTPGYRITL
tim10 confirm = confirmation of TIM10 yeast growth inhibitors | shares compounds with TIM10 inh | S. cerevisiae tim10 strain growth, BacTiter-Glo luminescence, 24 h | inhibition, % at 10 µM | 4,600 compounds, 63% hits;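 active means inhibition of yeast growth at or above a set limit in either of two replicates at 10 µM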;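 further: this counterscreen used the strain with wild-type TIM10; 0% = yeast with DMSO and 100% = medium wells lacking yeast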
tim23-1 conf = tim23-1 yeast growth inhibition, confirmed. shares compounds with tim23-1 inh. S. cerevisiae tim23-1 growth, BacTiter-Glo luminescence, 24 h. inhibition, % at 20 µM. 4,400 compounds, 83% hits. AID 463218;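 active means inhibition above about 39% in either of two replicate wells at 20 µM, limit read from the data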;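 further: temperature-sensitive tim23-1 mutant grown at 25 °C; 0% = DMSO wells with yeast and 100% = medium wells without yeast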
* marks the source's active call; other numbers are inactive results; i = inactive; / = no result shown. Rows were chosen to be rich in hits. Some 3.7% of all compounds tested hit in one or more screens of this group.

SMILES | tim10-1 inh | TIM10 inh | tim23-1 inh | PfHsp90 set2 | Rce1 inhib | tim10 confirm | tim23-1 conf
Cc1cc(NC(=O)CSc2nccn2C)n(-c2ccccc2)n1 | -8 | -12 | -3 | 17 | i | / | /
CCCCCCn1c(-c2ccco2)nc2oc3cc(OC)ccc3c(=O)c2c1=O | 34 | 45* | 50* | -6 | i | 16 | 37*
O=C(Nc1nccs1)c1ccc2c(=O)n3c(nc2c1)CCCCC3 | 6 | 49* | 52* | 10 | i | 44* | 66*
Cc1ccccc1-c1nc2cc(NC(=O)C3CC3)ccc2o1 | 16 | 63* | 71* | 12 | / | 54* | 75*
Fc1cccc(Cc2noc(CN3CCCCC3c3ccccn3)n2)c1 (stereo not given) | 2 | 13 | 26 | 23 | / | / | /
CCCCn1c(N)c(N(Cc2ccccc2OC)C(=O)c2cc(=O)[nH]c3ccccc23)c(=O)[nH]c1=O | 20 | -6 | -4 | / | i | / | /
Nc1ccc(-c2cc3ccccc3oc2=O)cc1 | -5 | -11 | -2 | 4 | i | / | /
CCN(C(=O)c1cc2cc3ccc(C)cc3nc2o1)c1ccc(OC)cc1 | 35 | 44* | 38 | 1 | i | -9 | /
CC(C)CC(c1nnnn1Cc1cccs1)N1CCN(c2nc3ccccc3s2)CC1 (stereo not given) | 30 | 28 | 1 | 33 | i | / | /
O=Cc1ccccc1OCCOc1ccc([N+](=O)[O-])cc1 | 36 | 76* | 58* | 10 | / | 68* | 90*
CC1CCN(C(=O)CCNS(=O)(=O)c2ccc3c(c2)c(=O)n(C)c(=O)n3C)CC1 | 3 | -1 | 0 | -9 | i | / | /
CCOC(=O)CSc1c(-c2cccs2)[nH]c2ccccc12 | 31 | 49* | 55* | -37 | i | -17 | 52*
O=C(Nc1cccc(-c2cc3ccccc3oc2=O)c1)c1ccc(Br)o1 | 39 | 43* | 56* | 5 | i | 47* | 62*
O=C(CCl)Nc1cccc(-c2cnc3ccccc3n2)c1 | 34 | 40* | 63* | 8 | i | 0 | 40*
c1ccc(N2CCCCC2)c(Nc2nc3ccccc3n3cnnc23)c1 | 16 | 13 | 28 | 18 | i | / | /
CC(C)OP(=O)(OC(C)C)/C(C=O)=N\Nc1ccc([N+](=O)[O-])cc1 | 38 | 51* | 67* | -19 | i | 50* | 67*
CC(C)CN(CC(C)C)C(=O)CN1C(=O)NC2(CCc3ccccc3C2)C1=O (stereo not given) | 21 | 10 | 7 | 4 | i | / | /
CCOC(=O)/C(C#N)=C/c1cc2ccc(C)cc2nc1Cl | 22 | 42* | 56* | -10 | i | 7 | 64*
O=c1c(Cl)c(NCc2ccccc2Cl)cnn1C12CC3CC(CC(C3)C1)C2 | 6 | 41* | 52* | 16 | i | 27 | 55*
CC(C)NC(=S)N/N=C/c1cccs1 | 15 | 28 | 40 | -10 | i | / | /
Oc1ccccc1-c1nc(NC2CCCC2)c2ccccc2n1 | 30 | 44* | 64* | 115* | i | 35* | 58*
CCCOc1ccc(C(=O)CCNC(Cc2c[nH]c3ccccc23)C(=O)O)cc1 (stereo not given) | 26 | 49* | 74* | 5 | i | 37* | 23
O=c1c2ccc(Cl)cc2nc(-c2ccc([N+](=O)[O-])cc2)n1O | 33 | 63* | 55* | 18 | i | 45* | 63*
N#Cc1ccccc1NC(=O)CSc1cn[nH]n1 | 1 | -15 | 1 | 35 | i | / | /
CC(=O)c1cn(CC(=O)Nc2ccccc2F)c2ccccc12 | -10 | 0 | -7 | 0 | / | / | /
SMILES | tim10-1 inh | TIM10 inh | tim23-1 inh | PfHsp90 set2 | Rce1 inhib | tim10 confirm | tim23-1 conf
Cc1ccc(N2CCN(C(=O)c3nn(C)c4c3CS(=O)(=O)c3ccccc3-4)CC2C)cc1 (stereo not given) | 31 | 13 | 32 | 9 | i | / | /
CC(C)C1(C)C(=O)N=C2c3ccccc3C(=O)N21 (stereo not given) | 3 | -13 | 14 | -11 | i | / | /
CC(=O)n1cc(C(C[N+](=O)[O-])SCCN)c2ccccc21 (stereo not given) | 23 | 91* | 89* | / | i | 92* | -31
Cc1cccc(N2C(=O)CCC2=O)n1 | 10 | -3 | 8 | -8 | i | / | /
N/C(=N\OC(=O)Cc1ccccc1[N+](=O)[O-])c1cccc(Br)c1 | 38 | 51* | 59* | 5 | i | 59* | 67*
O=c1[nH]cnc2scc(-c3ccc(-c4ccccc4)cc3)c12 | / | / | / | / | i | / | /
C=CCN(CC=C)C(=S)NC(=O)/C=C/c1ccc(OC)cc1 | 20 | 44* | 45 | -14 | i | 11 | /
C=CCSc1n[nH]c(-c2ccc(OCCC)cc2)n1 | 21 | 46* | 66* | / | i | 41* | 38*
COc1ccc2c(C(=O)CCl)c[nH]c2c1 | 21 | 43* | 53* | -14 | i | 29 | 51*
COc1cc(CC(=O)N(c2ccccc2)c2nc(C)cs2)cc(OC)c1OC | 22 | 9 | 25 | 19 | i | / | /
CCOC(=O)c1cc(C)n(CCc2ccccc2)c1C | 13 | 6 | 15 | 62 | i | / | /
CN(C(=O)CSc1ncnc2sc3c(c12)CCCC3)C1CCS(=O)(=O)C1 (stereo not given) | 17 | 6 | 15 | 3 | / | / | /
O=C(Nc1cccc(-c2csc(Nc3ccccc3)n2)c1)c1ccccc1 | 33 | 48* | 54* | -46 | i | 44* | 46*
CN(C)c1ccc(-c2n[nH]c(=S)n2-c2ccccc2)cc1 | 30 | 2 | 16 | / | i | / | /
COc1ccccc1C(=O)NCCC(=O)N1CCN(S(=O)(=O)c2ccc(Cl)cc2)CC1 | 6 | -2 | 2 | -11 | / | / | /
C=CCn1c(O)c(N=Nc2ccccc2O)c2ccccc21 | -15 | 49* | 48 | 195* | / | 65* | /
COc1ccccc1[C@@]1(C)ON(c2ccccc2C(F)(F)F)C1=O | -98 | 65* | 63* | -12 | / | 55* | -93
Cc1nc(SCC(=O)c2ccc(F)c(F)c2)[nH]c(=O)c1Oc1ccc(F)cc1 | 20 | 15 | 19 | 10 | i | / | /
CCOc1ccccc1OCC(=O)Nc1ccc(N2CCOCC2)cc1N1CCOCC1 | 20 | 11 | 34 | 16 | / | / | /
CCOc1ccc(N/C=C/C(=O)c2ccccc2)c([N+](=O)[O-])c1 | 38 | 70* | 57* | 18 | i | -1 | 77*
CC(C)CCN1CCN(Cc2cccc3cccnc23)CC1CCO (stereo not given) | 10 | -2 | 7 | 24 | i | / | /
CCC(C)(C)n1nnnc1C(c1cccnc1)N1CCCc2ccccc21 (stereo not given) | 38 | 40* | 35 | 5 | i | 37* | /
C=CCSC1=NNC(c2ccc(C(C)(C)C)cc2)=NN1 | 11 | 14 | 23 | -11 | i | / | /
COc1cccc(/C=N/NC(N)=S)c1OCc1cccc(Cl)c1 | 36 | 46* | 20 | 10 | i | 48* | /

Source: PubChem (several laboratories)
